# Compounds with a hit are over-represented: about 8.1% of the library has one in this group of screens.
# MCF10A rereplic – inducers of DNA re-replication in MCF 10A breast cells | MCF 10A DNA re-replication, Hoechst nuclear intensity, 48 h | Potency, µM (titrated, usually from 46.1 µM), hits mostly activators | 350,000 compounds, 2.9% hits | AID 624296; also: nearly all actives have a fitted effect of over 50% in size
# KB-3-1 cytotox – kills parental KB-3-1 adenocarcinoma cells | KB-3-1 viability, CellTiter-Glo ATP luminescence, 72 h | Potency, µM (titrated, usually from 46.1 µM), actives largely listed as cytotoxic | 400,000 compounds, 1.4% hits; also: nearly all actives have a fitted effect of over 60% in size
#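 KB-3-1 parental drug-naive adenocarcinoma cells in DMEM/10% FBS, incubated 72 h at 37 C with pin-transferred compounds across a concentration series. Viability by CellTiter-Glo luminescence; concentration-response curves fitted after normalization.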
# ELG1 DNA repair – inhibitors of ELG1-dependent DNA repair in HEK293T cells | Potency, µM (doses to about 46.1 µM), actives largely listed as inhibitors | HEK293T ELG1-luciferase reporter, luminescence, 16 h; DNA damage induced by 5-fluorouridine | AID 504467 | 330,000 compounds, 2.3% hits; also: nearly all actives have a fitted effect of over 55% in size
#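 Reporter activity after DNA damage by 5-fluorouridine is monitored. Compound-treated cells incubate 16 hr at 37 °C, then ONE-Glo is added for 30 min before luminescence reading.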
# KB-V1 MDR tox – KB-V1 MDR subline cytotoxicity | KB-V1 MDR cells viability, CellTiter-Glo, 72 h | Potency, µM (series often up to 46.1 µM), most hits filed as cytotoxic | 400,000 compounds, 3.4% hits; also: nearly all actives have a fitted effect of over 60% in size
#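 Compound-treated KB-V1 multidrug-resistant cells, 72 h, 37 degrees C; viability by CellTiter-Glo. Fitted qHTS curves give the values.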
# SW480 rerep – inducers of DNA re-replication in SW480 colon cancer cells; Potency, µM (series often up to 46.1 µM), most hits filed as activators; AID 624297; 340,000 compounds, 1.8% hits; SW480 DNA re-replication, Hoechst DNA content imaging, 48 h; also: nearly all actives have a fitted effect of over 55% in size
#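 Per well, 250 cells were exposed to pinned compound for 48 hr. Nuclear DNA was visualised with Hoechst (40 min, 37 C) and total object intensity recorded by fluorescence scanning.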
# A number is an active result; i = inactive; ? = inconclusive; nt = no result given; ! = a repeat was not active; [ ] = remark or other dose. Calls follow the shape of the dose curve; as a rule, active = well fitted curve in the direction sought with a large enough effect; inconclusive = small, poorly fitted or top-dose-only effect, or another doubt; inactive = no such curve, though single readings can be large; an effect the other way counts as inactive or inconclusive.
SMILES,MCF10A rereplic,KB-3-1 cytotox,ELG1 DNA repair,KB-V1 MDR tox,SW480 rerep
O=C(Nc1ccc(F)cc1)c1nn(-c2ccccc2)c(=O)cc1Cl,?,4.6µM,?,?,?
CCN(CC)C(=O)C1CCN(S(=O)(=O)c2ccc3oc4ccccc4c3c2)CC1,i,i,?,12µM,i
Cn1c2ccccc2c(=O)c2cc(C#Cc3ccc(N)cc3)ccc21,i,i,?,i,?
N#C/C(=N/O)c1nc(-c2ccc(F)cc2)cs1,?,i,i,i,i
CCOC(=O)c1ccc(N(CCC2CO2)S(=O)(=O)c2ccc(C)cc2)cc1 (stereo unspecified),i,i,nt,21µM,i
CCOc1ccc(OCC)c(NC(=O)c2cnn(-c3ccc(F)cc3)c2C2CCN(C(=O)OC(C)(C)C)CC2)c1,nt,i,nt,?,nt
CC(=O)N1N=C(c2ccc3ccccc3c2)OC1(C)C,?,?,i,18µM,i
Cn1c(=O)n(C)c2cc(/C=C3/NC(=O)N(Cc4ccccc4)C3=O)ccc21,?,i,?,i,i
CCCOc1ccc(N2C(=O)CC(N(CCc3ccc(OC)cc3)C(=O)c3cccc(F)c3)C2=O)cc1 (stereo unspecified),i,?,?,i,i
O=C1C=C(c2ccccc2)C(=O)N1Nc1ccccc1,?,?,?,i,?
COc1ccccc1NC(=O)/C(=C/c1cccs1)NC(=O)c1ccco1,i,i,i,i,4.6µM
COc1ccc(S(=O)(=O)N2CCN(C(=O)/C=C/c3ccco3)CC2)cc1,i,i,i,i,i
CCC(=O)Nc1nonc1-c1nc2ccccc2n1Cc1ccc(Cl)c(Cl)c1,5.2µM,i,nt,i,i
CCN(CC)c1ccc2cc(-c3nc4ccccc4[nH]3)c(=O)oc2c1,4.1µM,?,?,?,5.2µM
O=C(Cn1cc(C(=O)C(F)(F)F)c2ccccc21)NCc1ccco1,i,i,i,i,i
CCCS(=O)(=O)N1CCCC(C(=O)NCCCN2CCN(c3ccccc3F)CC2)C1 (stereo unspecified),i,i,i,i,i
O=C(CCC(=O)c1ccc(F)cc1)Nc1ccccc1Cl,i,i,?,i,i
CCOC(=O)c1nnc2cc(C)nn2c1C,i,i,i,i,i
COCCNC(=S)N/N=C(\C)c1ccc(Cl)s1,i,i,i,i,i
CCCn1c2c(c(=N)c3c1CCC3)CCC2,i,?,18µM,i,i
Fc1ccc(-c2csc(-c3ccncc3)n2)cc1,i,i,i,i,i
O=C(N/N=C/c1sc2ccccc2c1O)c1cccc2ccccc12,?,i,i,?,?
O=C(NC1CCCCC1)c1sc(=S)n2c1[nH]c(=O)c1ccccc12,?,?,i,21µM,i
CC(C)OCCCNC(=O)COCC(=O)Nc1ccc(OCCc2ccccc2)cc1,i,i,i,?,i
COc1ccc(OC)c(-c2nnc3n2N=C(c2ccc(OC)c(OC4CCCC4)c2)CS3)c1,?,0.92µM,?,4.61µM,0.731µM
SMILES,MCF10A rereplic,KB-3-1 cytotox,ELG1 DNA repair,KB-V1 MDR tox,SW480 rerep
O=c1c(Cl)cc(Cl)nn1-c1ccccc1,5.8µM,?,23µM,?,?
Cc1ccccc1OCc1nnc(SCc2cc(=O)c3cc(F)ccc3[nH]2)n1C,nt,21µM,nt,i,nt
Cc1cccc(/C=C\c2nc3ccccc3c(=O)[nH]2)c1,5.8µM,15µM,?,?,21µM
COc1ccc2[nH]c3c(c2c1)CCNC3=O,i,?,nt,?,i
N#CCc1c(C#N)c(N)nc(N2CCN(Cc3ccc4c(c3)OCO4)CC2)c1C#N,16µM,?,18µM,21µM,i
CCN1CCCC1CNC(=O)CCc1nc(-c2ccc(C)cc2)no1 (stereo unspecified),i,i,i,i,i
CCCC[n+]1ccn(-c2nc3ccccc3nc2[N-]S(=O)(=O)c2cccs2)c1,?,i,20.6µM,i,16.4µM
COc1cccc(C(=O)Nc2sc3c(c2C#N)CCN(C(C)=O)C3)c1,4.61µM,5.17µM,i,?,4.61µM
O=C(Nc1ccc2nc3n(c(=O)c2c1)CCCCC3)c1c(F)ccc([N+](=O)[O-])c1F,?,2.3µM,?,16µM,1.3µM
CCN(CC)CCCN(Cc1cc2cc3c(cc2[nH]c1=O)OCCO3)C(=O)Nc1ccccc1,i,?,i,i,i[9.22 µM]
CC(C(=O)NCC(=O)Nc1ccc(F)c(F)c1F)N1CCN(c2ccc(O)cc2)CC1 (stereo unspecified),i,?,?,i,i
COc1ccc(C(=O)NC(=S)NCCc2ccccc2)cc1,i,i,i,i,i
CCCCC1C(=O)CC[C@H]2[C@@H]1CC(=O)[C@@H]2C/C=C\CCCC(=O)O (stereo partly specified),i,i,i,i,1.8µM
CCOc1cc(/C=N/Nc2nc(Nc3ccccc3)nc(N3CCCCC3)n2)ccc1OCC(=O)O,i,i,i,i,i
O=C(Cn1nc(-c2ccc(Cl)cc2)ccc1=O)N1CCN(c2ccccc2)CC1,i,i,?,21µM,i
COC(=O)c1cn(-c2ccccc2)nc1-c1ccncc1,i,i,i,i,i
NC(=O)/C=C\c1cn(-c2ccccc2)nc1-c1ccc2c(c1)OCCO2,?,i,16µM,15µM,i
CCOC(=O)Nc1nc(-c2ccccc2)c(C(=O)c2ccccc2)s1,1.2µM,0.82µM,?,1.2µM,0.92µM
Cc1c(C(=O)O)sc2nc(/C=C/c3cccc(O)c3)[nH]c(=O)c12,7.3µM,i,i,i,?
CC(=O)N1CCN(C(=S)Nc2ccc(SC(F)F)cc2)CC1,i,i,i,21µM,i
CN(C)CCCN(C(=O)CCc1ccccc1)c1nc2ccc(F)cc2s1,i,i,i,i,i
CCCCCCCCCCCCCCCC[N+](C)(C)Cc1ccc(F)cc1,14.6µM,?,nt,i,?
O=C(CSc1ncnc2sc3c(c12)CCCCC3)NCc1ccco1,3.98µM,7.31µM!,i,?,?
CC(=O)N1CCN(c2ccc(NCc3ccccc3)cc2)CC1,?,i,i,i,i
CC1(C)C2CCC1(CS(=O)(=O)Nc1ccc(S(=O)(=O)N3CCCCC3)cc1)C(=O)C2 (stereo unspecified),i,i,i,26µM,?
CCOc1ccccc1CNC(=O)c1cc2oc3ccccc3c2n1C,14.6µM,7.31µM,i,?,i

# High-throughput results deposited in PubChem by National Center for Advancing Translational Sciences (NCATS).
